High-throughput results (PubChem)
Compounds with a hit are over-represented: about 4.7% of the library has one in this group of screens.
tim10-1 inh = tim10-1 yeast growth inhibition; S. cerevisiae tim10-1 ts strain growth, BacTiter-Glo, 24 h; inhibition, % at 20 µM; hit rate 2.2% among 330,000;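 active = inhibition of at least 40%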;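 also: mutant grown at 25 °C; 0% = DMSO wells with yeast and 100% = wells holding no yeast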
tim23-1 inh = growth inhibitors of tim23-1 mutant yeast; S. cerevisiae tim23-1 growth, BacTiter-Glo luminescence, 24 h; inhibition, % at 20 µM; hit rate 1.3% among 330,000;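 active = growth inhibition of the mutant yeast at or above 50%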;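 also: temperature-sensitive mutant grown at 25 °C; plate controls were DMSO-treated mutant yeast for no effect and medium wells lacking yeast for full effect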
SKKanGAS inh = SKKanGAS growth inhibition | inhibition, % at 7.5 µM | S. pyogenes SKKanGAS, kanamycin growth, BacTiter-Glo, 6 h | hit rate 1.3% among 300,000;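 active = mean replicate score, as percent of positive control median, at least 50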;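 also: strain carries kanamycin resistance gene driven by streptokinase promoter and grows in 40 µg/ml kanamycin; loss of luminescence reflects streptokinase promoter inhibition or plain growth inhibition; 0% = median of DMSO wells and 100% = positive control at its reference dose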
PfHsp90 yeast 2 = reduces growth (ATP signal) of yeast expressing P. falciparum Hsp90 | S. cerevisiae expressing PfHsp90, BacTiter-Glo ATP, 48 h; yeast lacking PDR1 and PDR3 efflux regulators | inhibition, % at 9.4 µM | hit rate 0.32% among 310,000 | AID 504621;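 active = every replicate shows inhibition above about 80%, whatever the replicate mean, limit read from the data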;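 also: 0% = DMSO neutral controls and 100% = 20 µM radicicol positive controls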
TIM10 inh = inhibits growth of TIM10 yeast strain. S. cerevisiae TIM10 strain growth, BacTiter-Glo luminescence, 24 h. AID 463195. inhibition, % at 10 µM. hit rate 1.4% among 330,000;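 active = inhibition of 40% or more at the single tested concentration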;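 also: wild-type TIM10 isogenic control strain grown at permissive 25 °C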
Calb FLC = affects C. albicans growth with fluconazole; growth inhibition, % (test concentration not listed); hit rate 0.57% among 300,000; C. albicans CaCi-2 (fluconazole-resistant clinical isolate) + fluconazole, Alamar Blue growth, 48 h;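 active = growth inhibition above about 58% in most replicates, limit read from the data, passing the limit was not always enough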;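 also: all wells also contain fluconazole at 8 µg/ml as a sub-toxic cotreatment; 0% = median of DMSO wells and 100% = median of geldanamycin control wells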
tim23-1 conf = tim23-1 yeast growth inhibition, confirmed; shares compounds with tim23-1 inh; S. cerevisiae tim23-1 growth, BacTiter-Glo luminescence, 24 h; inhibition, % at 20 µM; hit rate 83% among 4,400;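 active = inhibition above about 39% in either of two replicate wells at 20 µM, limit read from the data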;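 also: temperature-sensitive tim23-1 mutant grown at 25 °C; 0% = DMSO wells with yeast and 100% = medium wells without yeast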
An asterisk follows results filed as active; · = not tested or not shown.

SMILES	tim10-1 inh	tim23-1 inh	SKKanGAS inh	PfHsp90 yeast 2	TIM10 inh	Calb FLC	tim23-1 conf
Cc1cccc(CC2CC(=O)N(c3nc4ccccc4s3)C2=O)c1 (stereo not drawn)	34	31	-2	-9	32	-6	·
Nc1ccc(Sc2cnn(-c3ccccc3)c(=O)c2Cl)cc1	17	50*	4	-12	19	-4	29
FC(F)(F)c1cnc(NNC(=S)Nc2ccc(Cl)cc2)c(Cl)c1	28	6	16	12	10	2	·
CCOC(=O)C1=CN(Cc2cccc(F)c2)S(=O)(=O)NC1c1ccc(Br)cc1F (stereo not drawn)	29	56*	·	-44	19	·	46*
Cc1ccc2cc(CN(c3cccc(C)c3C)S(=O)(=O)c3ccccc3)c(=O)[nH]c2c1	23	19	14	-23	6	-10	·
CC1(C)CC2CC(C)(CN2C(=O)c2cc(-c3ccc(O)cc3)on2)C1 (stereo not drawn)	-36	53*	34	17	-6	10	48*
CN1c2ccsc2/C(=N/Nc2ccc(F)cc2)CS1(=O)=O	36	53*	·	-57	30	-3	-29
O=S(=O)(N/N=C\C=C\c1ccccc1)c1ccc(Br)cc1	34	56*	8	53	18	22	42*
Nc1ccc(O)c2c1C(=O)c1ccccc1C2=O	13	53*	4	-32	1	-5	55*
CC(C)(C)NC(=O)NC(=O)COC(=O)c1cccc(NS(=O)(=O)c2ccc(F)c(F)c2)c1	2	12	7	-2	-4	7	·
Cc1ccn2cc(-c3ccc(NC(=O)c4ccco4)cc3)nc2c1	-37	56*	-6	16	32	-8	48*
O=C1C=C(c2ccc3[nH]ccc3c2)C[C@@H](c2ccc(Cl)cc2)C1	34	52*	·	-67	27	·	46*
COc1ccc(C(=O)NC(C)c2ccc(-n3ccnc3)cc2)cc1[N+](=O)[O-] (stereo not drawn)	5	1	-2	10	-11	-2	·
CCOC(CCNC(=O)c1cn(CC(C)C)c(=O)c2c1c1ccccc1n2C)OCC	18	16	-10	26	14	-6	·
O=C(Nc1ccc(C(=O)N2CCN(c3ccccc3F)CC2)cc1)C1=CSCCO1	39	53*	-5	1	29	-9	42*
CCCCS/C(N)=N/N=C/c1ccccc1O	37	58*	13	25	24	-45	66*
Cc1cc(NC(=O)CN2CCc3ccccc3C2)nc2c1c(=O)oc1ccccc12	24	53*	-1	-5	30	-8	62*
N#CCCN(C(=O)COC(=O)CCc1nc2ccccc2c(=O)[nH]1)c1ccc(F)cc1	-6	3	·	6	4	·	·
Cc1cc(N(C)N)nc(NC(=O)NS(=O)(=O)c2ccccc2Cl)n1	0	-5	-5	-3	11	-2	·
COc1cc(/C=N/NC(=O)C(=O)/C=C2\NC(C)(C)Cc3ccccc32)ccc1O	28	42	-3	30	34	5	·
CN1CCN(C(c2ccc(Br)cc2)c2cc(Cl)c3cccnc3c2O)CC1 (stereo not drawn)	22	66*	69*	107*	36	90*	77*
CC1CC(NC(=O)c2c(O)nc3sccn3c2=O)CC(C)(C)C1 (stereo not drawn)	-15	64*	50*	-63	-2	-3	-12
CN(C)CCOc1ccc(-c2c(-c3ccsc3)sc3ccccc23)cc1	25	76*	·	24	14	·	57*
Cc1ccc(S(=O)(=O)N[C@@H](Cc2ccccc2)C(=O)CCl)cc1	39	69*	·	-44	34	·	48*
COCCN(C(=O)c1cc(CN2C(=O)c3ccccc3C2=O)ccc1OC)c1c(N)n(CC(C)C)c(=O)[nH]c1=O	·	·	·	11	·	·	·
SMILES	tim10-1 inh	tim23-1 inh	SKKanGAS inh	PfHsp90 yeast 2	TIM10 inh	Calb FLC	tim23-1 conf
Cn1c2ccccc2c(=O)c2c(=O)n(Cc3ccco3)c(-c3ccc(F)cc3)nc21	-7	18	13	4	18	-3	·
COc1ccc(NC(=O)CN(C)C(=O)CNC(=O)c2ccc3c(c2)OCO3)cc1	-3	3	-16	29	-3	·	·
Cc1nn(-c2ccc(F)cc2)c(Cl)c1/C=N/NC(=O)c1cccs1	5	3	-1	-5	8	-2	·
CC(C)[C@H](NC(=O)N1CC(=O)Nc2ccccc21)C(=O)N1CCC[C@@H]1C(=O)O	-17	-5	4	12	-8	1	·
COc1ccc(N=CC2=C(Nc3ccc(OC)cc3)c3c(C)nn(-c4ccccn4)c3CC2)cc1	20	51*	·	·	17	·	52*
CCc1ccc2nc(SCC(=O)Nc3nnc(C)s3)c(C)cc2c1	8	58*	-6	7	-13	-9	13
CCCCCC(=O)c1ccc(O)cc1O	25	54*	-4	-34	33	11	47*
CCCOc1ccc(S(=O)(=O)n2cc(F)c(=O)[nH]c2=O)cc1	17	18	-4	0	-6	1	·
O=C(OCN1C(=O)c2ccccc2C1=O)C1CCCCC1	23	10	1	1	3	0	·
CCCCN1CC(=O)N2[C@H]3c4ccccc4OC[C@@H]3[C@H](c3ccccc3)[C@]2(C)C1=O	22	33	·	18	5	·	·
NCCCCc1ccc2ccc3cccc4ccc1c2c34	32	50*	·	12	7	·	9
O=C(O)c1cc2c([nH]c1=O)CCCC2	5	1	2	-4	-11	0	·
CC(=O)c1cccc(NC(=O)NC2CCCCCCC2)c1	14	11	7	5	18	2	·
CN(Cc1cccc(Cl)c1Cl)C(=O)CCNC(=O)c1ccco1	11	17	·	-8	2	·	·
O=C(NCc1cccnc1)/C(=C/c1ccc(-c2cccc(C(F)(F)F)c2)o1)NC(=O)c1ccccc1	21	10	-3	·	2	19	·
Cc1ccc(C(=O)N/N=C/c2cc(Br)ccc2O)cn1	-25	63*	69*	11	-41	39	52*
CC(C)C(=O)Nc1cccc(-c2nc3ccccc3c(=O)o2)c1	19	18	1	16	12	4	·
O=C(Nc1ccc(N2CCN(Cc3ccccc3F)CC2)cc1)c1ccc([N+](=O)[O-])o1	39	56*	5	13	12	1	41*
O=C(Nc1nc2ccccc2s1)C1CCCN1S(=O)(=O)c1ccc(Cl)cc1 (stereo not drawn)	40	55*	34	·	7	-1	50*
C[C@@H]1C(c2cccc(Cl)c2)=NN(c2ccc(Br)cc2)[C@H]1C(=O)N1CCOC1=O	28	52*	·	-35	19	·	38*
Cc1ccc2c(c1)C(=O)N1[C@H]3c4ccccc4OC[C@@H]3[C@H](c3ccccc3)[C@]1(C)C(=O)N2	14	57*	·	105*	15	·	60*
O=C(CC1S/C(=N/N=C2CCCCCC2)NC1=O)Nc1ccccc1F (stereo not drawn)	17	24	-4	13	6	8	·
